In the supplement of paper PMC6555819:

Tests used:
Assay in all cases: PBM binding z-score (relative to random genomic background probes); higher = stronger binding; sequences stand for … in GC…GCGATTGACAGCGTAGAATGAAGG
[1] = test system: FXR:RXRa (NR concentration 270 nM, RXRa partner concentration 90 nM)
Method in brief: (§1)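 Binding z-scores were set against random background probes. The data came from custom Agilent 4×180K protein-binding microarrays carrying double-stranded probes with 34-nt variable regions, incubated 1 h with ligand-free nuclear receptor dimers. Partner-specific antibodies detected binding, and scanned fluorescence was regression-normalized.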

[2] = test system: LXRa:RXRa (NR concentration 270 nM, RXRa partner concentration 90 nM)
Method in brief: as §1

[3] = test system: LXRa homodimer (NR concentration 270 nM)
Method in brief: as §1

[4] = test system: LXRb:RXRa (NR concentration 270 nM, RXRa partner concentration 90 nM)
Method in brief: as §1

[5] = test system: LXRb homodimer (NR concentration 270 nM)
Method in brief: as §1

[6] = test system: PPARa:RXRa (NR concentration 270 nM, RXRa partner concentration 90 nM)
Method in brief: as §1

[7] = test system: PPARg:RXRa (NR concentration 180 nM, RXRa partner concentration 90 nM)
Method in brief: as §1

[8] = test system: PPARg:RXRa 270nM:90nM, anti-RXR (NR concentration 270 nM, RXRa partner concentration 90 nM)
Method in brief: as §1

[9] = test system: PPARg:RXRa 30nM:10nM, anti-RXR (NR concentration 30 nM, RXRa partner concentration 10 nM)
Method in brief: as §1

[10] = test system: PPARg:RXRa 90nM:30nM, anti-RXR (NR concentration 90 nM, RXRa partner concentration 30 nM)
Method in brief: as §1

[11] = test system: PPARg:RXRa DBDmut IVT, anti-RXR (DBD mutation: RXRa K156A/R161A, NR concentration 270 nM, RXRa partner concentration 90 nM)
Method in brief: as §1

[12] = test system: PPARg:RXRa IVT, anti-PPARg (NR concentration 270 nM, RXRa partner concentration 90 nM)
Method in brief: as §1

[13] = test system: PPARg DBDmut:RXRa IVT, anti-PPARg (DBD mutation: PPARg1 K132A/R137A, NR concentration 270 nM, RXRa partner concentration 90 nM)
Method in brief: as §1

[14] = test system: PPARg DBDmut IVT, anti-PPARg (DBD mutation: PPARg1 K132A/R137A, NR concentration 270 nM)
Method in brief: as §1

[15] = test system: PPARg homodimer (NR concentration 180 nM)
Method in brief: as §1

[16] = test system: PXR:RXRa (NR concentration 270 nM, RXRa partner concentration 90 nM)
Method in brief: as §1

[17] = test system: PXR homodimer (NR concentration 270 nM)
Method in brief: as §1

[18] = test system: RARa:RXR (NR concentration 270 nM, RXRa partner concentration 90 nM)
Method in brief: as §1

[19] = test system: RARa homodimer (NR concentration 270 nM)
Method in brief: as §1

Row | Sequence | PBM binding z-score [1] | PBM binding z-score [2] | PBM binding z-score [3] | PBM binding z-score [4] | PBM binding z-score [5] | PBM binding z-score [6] | PBM binding z-score [7] | PBM binding z-score [8] | PBM binding z-score [9] | PBM binding z-score [10] | PBM binding z-score [11] | PBM binding z-score [12] | PBM binding z-score [13] | PBM binding z-score [14] | PBM binding z-score [15] | PBM binding z-score [16] | PBM binding z-score [17] | PBM binding z-score [18] | PBM binding z-score [19]
1 | CCGACTGGGCCATTCAGAGGTCATTGATCATATG | 2.92 | 4.38 | 6.59 | 3.54 | -0.323 | 3.44 | 1.4 | 2.29 | 0.268 | 1.42 | 3.29 | 2.53 | -0.872 | -0.8 | 3.14 | 4.88 | 2.75 | 4.62 | -0.131
2 | GCTGCAAGGTCAACTGATGGTCAGCTAAAGCTCG | 7.53 | 5.93 | 0.917 | 4.54 | 1.33 | 5.97 | 4.81 | 5.67 | 1.77 | 3.97 | 3.15 | 3.5 | 0.338 | -0.136 | 2.93 | 4.58 | 0.331 | 5.36 | 0.743
3 | ACTAGCAGGCCAAGAGTCACTCAAGATTAGTCCG | 0.0217 | -0.0111 | -0.373 | -0.29 | -0.882 | 1.46 | 2.56 | 4.08 | 2.06 | 3.48 | 0.813 | 0.847 | -0.175 | -0.385 | 0.631 | -0.105 | -0.185 | 0.354 | -0.112
4 | CCTTACCGGTCAAGGTTATAGCACGGGTGGTACG | 1.7 | 1.88 | 0.946 | 1.05 | 0.381 | 1.83 | 0.758 | 0.908 | -0.303 | 0.282 | -0.499 | 0.825 | -0.737 | -0.375 | 1.58 | 1.16 | 0.299 | 1.3 | 0.889
5 | ATCGGAAGGTCGAGGTGAGTATAGAGAAAGGGAA | 2.07 | 1.65 | -0.107 | 1.23 | 0.134 | 2.5 | 1.23 | 1.33 | 0.513 | 0.876 | 0.383 | 1.36 | 0.811 | 0.693 | 1.44 | 1.1 | 0.218 | 1.59 | 0.522
6 | CCTACTGGGCCACGAAAGGTAATTGATTCAGTGA | -0.128 | -0.227 | -0.337 | -0.403 | -0.777 | 1.1 | 1.63 | 1.38 | -0.0637 | 0.669 | 5.29 | 5.07 | 0.766 | -0.144 | 0.00713 | -0.257 | -0.335 | -0.102 | 0.0551
7 | CGTCTAAGGTCAAGGTCAGTGAAAGAGACTCGAA | 8.18 | 6.22 | 1.33 | 5.02 | 1.18 | 6.43 | 6.86 | 6.78 | 3.43 | 5.94 | 4.02 | 4.78 | 0.613 | 0.471 | 4.29 | 5.41 | 1.4 | 5.75 | 2.57
8 | CGAACTAGCTCAAGGACAGTGAATCTCCGCACGC | 0.148 | -0.503 | 0.172 | -0.398 | -0.571 | -0.568 | 0.277 | -0.53 | -0.374 | -0.661 | 0.26 | -0.559 | -0.68 | -0.183 | -0.00792 | -0.255 | -0.354 | -0.192 | -0.143
9 | ACAGACAGGTGAGTGAAGGTCACTCAGCTGGACG | 2.41 | 2.98 | 0.517 | 1.82 | -0.302 | 2.61 | 1.51 | 1.98 | 0.232 | 1.46 | 0.842 | 2.27 | 0.253 | 0.153 | 1.49 | 3.66 | 0.106 | 2.82 | 0.0123
10 | CGTCCAAGGTCAGCAGGTCACTGAAAGCGACGTG | 6.56 | 4.66 | 0.808 | 3.7 | 0.0267 | 5.5 | 5.54 | 5.5 | 1.58 | 4.01 | 3.75 | 4.56 | 0.394 | -1.07 | 5.36 | 4.71 | 0.781 | 6.22 | 2.7
11 | TTACCAAGGTGAAAGGTCGTTGAAGCACGCCTTG | 4.16 | 3.41 | 0.16 | 2.97 | -0.616 | 5.82 | 9.24 | 8.52 | 7.08 | 9.79 | 2.63 | 5.39 | 0.668 | -0.186 | 1.84 | 4.44 | 0.41 | 6.52 | -0.363
12 | AATACAGGATCACTAGGCCAGAGTAGGTACGAAT | -0.102 | -0.204 | -0.28 | -0.407 | -0.237 | 0.128 | 1.19 | 0.718 | 0.264 | 0.869 | 0.409 | 1.29 | 1.21 | 0.197 | 0.314 | -0.236 | 0.366 | -0.456 | 0.395
13 | CGTTCAAGGTCATAGGAGGTCAGTGAAGACAGAT | 7.91 | 7.81 | 5.4 | 6.52 | 1.26 | 6.19 | 6.82 | 6.49 | 2.97 | 5.27 | 3.95 | 5.26 | 1.34 | 2.03 | 5.42 | 6.86 | 5.84 | 6.33 | 3.73
14 | CAAGCTAGGTCAAGAGGTCAAAGTCCGCTTCCCG | 7.28 | 6.35 | 6.45 | 5.81 | 1.58 | 6.2 | 6.82 | 6.77 | 4.04 | 6.31 | 4.26 | 5.5 | 0.198 | -0.534 | 7.12 | 6.25 | 3.16 | 7.58 | 3.04
15 | CGAACTAAGTCATCCAGGACAGTGAATACATTGA | 0.0178 | -0.0444 | 0.135 | -0.252 | -0.311 | 0.0393 | 0.532 | 0.277 | 0.283 | 0.237 | 1.12 | 0.862 | 0.763 | 1.05 | 0.291 | -0.153 | -0.248 | 0.371 | 0.476
